42 compounds from PubChem BioAssay (NCATS) can be followed below.

The target in assay [1] is N-terminal Xaa-Pro-Lys N-methyltransferase 1 (Homo sapiens) (UniProt Q9BV86). Description: qHTS Assay for Inhibitors of N-terminal methyltransferase 1 (NTMT1): LOPAC validation of the NTMT1 SAHH-coupled ThioGlo3 Assay (AID 1347143). Note: nearly all actives have a fitted effect of over 70% in size. Note: potency is the fitted concentration of half-maximal effect. The method, boiled down: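 Fluorescence read-out (excitation 340nm, emission 450nm) of SAH-derived thiol, measured via SAHH coupling and ThioGlo3, taken immediately and after a 30 min room-temperature reaction, then normalized to the background read. Enzyme: NTMT1 at 125nM; cofactor SAM 100uM in the added reagent.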
For orientation: In qHTS, concentration-response curves come from the screen itself.

Assay [2] has as its system Zika virus NS2B-NS3 protease (unlinked). Description: Optimization of GU AMC qHTS for Zika virus inhibitors: Unlinked NS2B-NS3 protease assay (AID 1347151). Note: nearly all actives have a fitted effect of over 80% in size. Note: potency is the fitted concentration of half-maximal effect. The gist of the method: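 Noncovalent complex of NS2B hydrophilic domain and NS3 protease domain, 25 nM final, in 10 mM Tris-HCl pH 8.0, 0.01% Tween 20. AMC fluorescence change over 15 min at room temperature was fitted to a 4-parameter Hill equation.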

Assay [3] deals with Furin (Homo sapiens) (UniProt P09958). Put plainly: Furin counterscreen qHTS for Zika virus inhibitors (AID 1347149).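 Note: purified recombinant full-length human furin enzyme at 5 nM; fluorescence gain from furin cutting a BOC-RVRR-AMC peptide substrate over 15 min; top concentration of the series differs between compounds; nearly all actives have a fitted effect of over 70% in size.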 The method, boiled down:
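Fluorogenic cleavage of BOC-RVRR-AMC (2 microM final, Km ~15 µM) was monitored (ex 340, em 450 nm) at 37C after 15 min RT preincubation of 5 nM furin with compounds in HEPES pH 7.0 buffer with CaCl2 and Triton X-100. Percent inhibition was fitted to a 4-parameter Hill curve.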
(In general: The purpose of a counterscreen is to sort out artefacts and off-target activity.)

The structures appear in SMILES notation. Inconclusive results are not listed. A call without a number means that no potency is given here. Calls of active or inactive are those of the source. Calls come from the whole dose curve; as a rule, active = well fitted inhibition curve with a large enough effect; inconclusive = small, poorly fitted or top-dose-only effect; inactive = no such curve, though single readings can be large or run the other way.

Chain of N-terminal Xaa-Pro-Lys N-methyltransferase 1 (Homo sapiens) (Q9BV86 whole entry, looked up): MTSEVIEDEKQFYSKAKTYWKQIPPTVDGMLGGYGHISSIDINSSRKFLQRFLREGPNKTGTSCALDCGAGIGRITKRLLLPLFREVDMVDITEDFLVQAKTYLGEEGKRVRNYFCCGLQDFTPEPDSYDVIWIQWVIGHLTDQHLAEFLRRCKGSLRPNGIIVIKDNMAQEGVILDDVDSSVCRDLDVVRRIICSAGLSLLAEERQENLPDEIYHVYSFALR
Chain of Furin (Homo sapiens) (P09958 whole entry, looked up): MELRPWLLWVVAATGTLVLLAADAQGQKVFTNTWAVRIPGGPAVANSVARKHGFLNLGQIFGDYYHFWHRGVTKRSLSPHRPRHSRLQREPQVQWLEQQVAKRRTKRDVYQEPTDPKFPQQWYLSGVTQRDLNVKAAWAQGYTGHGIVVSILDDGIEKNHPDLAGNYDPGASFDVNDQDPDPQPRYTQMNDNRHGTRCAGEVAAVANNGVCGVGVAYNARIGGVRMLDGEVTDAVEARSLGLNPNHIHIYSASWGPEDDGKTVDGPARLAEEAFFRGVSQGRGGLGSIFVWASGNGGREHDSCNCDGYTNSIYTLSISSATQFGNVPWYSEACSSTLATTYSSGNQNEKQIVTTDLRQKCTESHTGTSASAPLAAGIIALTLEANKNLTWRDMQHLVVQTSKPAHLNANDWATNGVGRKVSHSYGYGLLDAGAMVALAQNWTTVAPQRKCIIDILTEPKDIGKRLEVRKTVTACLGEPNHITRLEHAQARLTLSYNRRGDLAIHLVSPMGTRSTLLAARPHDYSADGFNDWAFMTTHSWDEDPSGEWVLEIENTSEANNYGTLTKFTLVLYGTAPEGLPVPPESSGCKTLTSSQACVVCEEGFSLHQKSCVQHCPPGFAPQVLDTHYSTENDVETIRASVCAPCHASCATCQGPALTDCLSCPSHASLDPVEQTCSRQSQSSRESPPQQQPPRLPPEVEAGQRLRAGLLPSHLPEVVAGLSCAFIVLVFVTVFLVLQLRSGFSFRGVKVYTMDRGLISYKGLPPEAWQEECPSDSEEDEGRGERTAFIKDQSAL

`OCc1cnc[nH]1`: the Potency entry in assay [1] and in assay [2] was “inactive” throughout.
For the compound `NCC(O)c1cc(O)c(O)cc1F` (centres undefined), the Potency in assay [1] is 56.2 µM (active). For the same compound, in assay [2], the Potency result is “inactive”.
On the same counts, the results for `CCCN1CCC[C@@H](c2cccc(O)c2)C1` are “inactive” and “inactive”.
On the same counts, the results for `NC(CCCCCP(=O)(O)O)C(=O)O` (centres undefined) are “inactive” and “inactive”.
On the same counts, the results for `CP(=O)(O)C1=CCNCC1` are “inactive” and “inactive”.
`C[C@H](Cc1ccc2c(c1)OC(C(=O)O)(C(=O)O)O2)NC[C@H](O)c1cccc(Cl)c1`: the Potency result in assay [1] and in assay [2] was “inactive” throughout.
For the compound `C#CCN[C@H](C)Cc1ccccc1`, the Potency entry in assay [1] and in assay [2] was “inactive” each time.
Regarding `CCCN(CCC)C1CCc2cccc(O)c2C1` (centres undefined), the Potency entry in assay [1] and in assay [2] was “inactive” throughout.
In the case of `O=[N+]([O-])/C=C/c1ccc2c(c1)OCO2`, in assay [1], the Potency is 39.8 µM (active). Moreover, the Potency result in assay [2] is “inactive”.
The like results for `CCn1cnc2c(Nc3cccc(Cl)c3)nc(N[C@@H]3CCCC[C@@H]3N)nc21` were, in that order, 8.91 µM (active) and “inactive”.
The like results for `CCCN1CCc2cccc3c2[C@H]1Cc1ccc(O)c(O)c1-3` were, in that order, 15.8 µM (active) and 29.9 µM (active).
As for `CC(N)c1cccc(Cl)c1Cl` (centres undefined), the Potency entry in assay [1] and in assay [2] was “inactive” each time.
With `CCS(=O)(=O)Nc1cccc(C(=C2CCCCC2)c2cnc[nH]2)c1`, the Potency entry in assay [1] and in assay [2] was “inactive” in each case.
For the compound `C[N+]1(C)CCN(c2ccccc2)CC1`, the Potency in assay [1] was 28.2 µM (active). The Potency result in assay [2] is “inactive”.
For `C=CCN1C[C@@H](C)N([C@H](c2ccc(C(=O)N(CC)CC)cc2)c2cccc(OC)c2)C[C@@H]1C`, the Potency result in assay [1] and in assay [2] was “inactive” in each case.
With `Nc1cc2c(ncn2CCOCP(=O)(O)O)c(=O)[nH]1`, the Potency entry in assay [1] and in assay [2] was “inactive” each time.
Turning to `C[N+](C)(C)CC#CCN1CCCC1=O`, the Potency in assay [1] was 28.2 µM (active). Further, the Potency entry in assay [2] is “inactive”.
On the same counts, the results for `C[C@H](N)Cc1cccc(C(F)(F)F)c1` are “inactive” and “inactive”.
On the same counts, the results for `C[N+]1(C)C2CCC1CC(OC(=O)c1c[nH]c3ccccc13)C2` (centres undefined) are 31.6 µM (active) and “inactive”.
The like results for `O=S1(=O)N(CCN2CC=C(c3c[nH]c4cc(F)ccc34)CC2)c2cccc3c2N1CCC3` were, in that order, 50.1 µM (active) and “inactive”.
In the case of `C[N+](C)(C)CC#CCOC(=O)Nc1cccc(Cl)c1`, the Potency entry in assay [1] and in assay [2] was “inactive” in each case.
For the compound `C[C@@H]1O[C@@H](O[C@H]2C[C@@H](O)[C@]3(CO)[C@@H]4C(CC[C@]3(O)C2)[C@@]2(O)CC[C@H]([C@@H]3COC(=O)C3)[C@@]2(C)C[C@H]4O)[C@H](O)[C@H](O)[C@H]1O` (some centres undefined), the Potency result in assay [1] and in assay [2] was “inactive” each time.
Regarding `CN(N=O)c1cc(O)ccc1O`, in assay [1], the Potency is 3.55 µM (active). In addition, the Potency result in assay [2] is “inactive”.
On the same counts, the results for `CN1CCc2cccc(Cl)c2CC1` are “inactive” and “inactive”.
On the same counts, the results for `CC(C)(C)OC(=O)NC1[C@H]2CNC[C@@H]12` (some centres undefined) are “inactive” and “inactive”.
For `CC[C@H](C)[C@H]1O[C@]2(C=C[C@@H]1C)C[C@@H]1C[C@@H](C/C=C(\C)[C@@H](O[C@H]3C[C@H](OC)[C@@H](O[C@H]4C[C@H](OC)[C@@H](O)[C@H](C)O4)[C@H](C)O3)[C@@H](C)/C=C/C=C3\CO[C@@H]4[C@H](O)C(C)=C[C@@H](C(=O)O1)[C@]34O)O2`, the Potency result in assay [3] and in assay [2] was “inactive” throughout.
Turning to `CC(Cc1ccc(OCC(=O)O)cc1)NCC(O)c1cccc(Cl)c1` (centres undefined), the Potency result in assay [1] and in assay [2] was “inactive” in each case.
As to `COc1ccc(CNC(=O)/C=C/c2ccc3[nH]cc(CCN(C)C)c3c2)cc1`, the Potency entry in assay [1] and in assay [2] was “inactive” throughout.
Regarding `C[N+]1(C)CCOC(O)(c2ccc(-c3ccc(C4(O)C[N+](C)(C)CCO4)cc3)cc2)C1` (centres undefined), the Potency result in assay [1] and in assay [2] was “inactive” throughout.
For the compound `CC(=O)NBr`, the Potency entry in assay [1] and in assay [2] was “inactive” throughout.
Regarding `CN1C2CCC1CC(OC(c1ccccc1)c1ccccc1N)C2` (centres undefined), the Potency entry in assay [1] and in assay [2] was “inactive” each time.
With `CC(=O)c1c(O)c(C)c(O)c(Cc2c(O)c3c(c(C(=O)/C=C/c4ccccc4)c2O)OC(C)(C)C=C3)c1O`, the results for the Potency in assay [1] and in assay [2] were 50.1 µM (active) and 11.9 µM (active), respectively.
Consider `CC12NC(Cc3ccccc31)c1ccccc12` (centres undefined), for which the Potency entry in assay [1] and in assay [2] was “inactive” throughout.
For the compound `Clc1cc(I)cc(Cl)c1NC1=NCCN1`, the Potency entry in assay [1] and in assay [2] was “inactive” in each case.
For the compound `c1ccc2c(c1)[I+]c1ccccc1-2`, the Potency in assay [1] was 50.1 µM (active). Further, the Potency entry in assay [2] is “inactive”.
The like results for `O=C1C=CC(=O)C=C1` were, in that order, “inactive” and “inactive”.
The like results for `O=C(NC1CN2CCC1CC2)c1cc2ccoc2cn1` (centres undefined) were, in that order, “inactive” and “inactive”.
On the same counts, the results for `Cc1sc2ccccc2c1CC1=NCCN1` are 79.4 µM (active) and 26.7 µM (active).
On to `C[C@H]1C2Cc3ccc(O)cc3[C@@]1(C)CCN2CC1CC1`, for which the Potency entry in assay [1] and in assay [2] was “inactive” each time.
Consider `c1ccc2cc(CC3=NCCN3)ccc2c1`, for which the Potency entry in assay [1] and in assay [2] was “inactive” in each case.
Regarding `NC(N)=NOCC[C@H](N)C(=O)O`, the Potency result in assay [1] and in assay [2] was “inactive” throughout.
For the compound `NC(=O)c1cc(N2CC2)c([N+](=O)[O-])cc1[N+](=O)[O-]`, the Potency entry in assay [1] and in assay [2] was “inactive” in each case.
